TrxR1 substrate: qHTS Assay for Substrates of Mammalian Selenoprotein Thioredoxin Reductase 1 (TrxR1): qHTS; AID 588456, 2011; Thioredoxin reductase 1, cytoplasmic (Rattus norvegicus), O89049; 390,000 compounds, 0.01% hits; Potency, µM (titrated, usually from 114 µM), for inactives: at the top dose activity change, negative = substrate turnover; purified TrxR1 substrate turnover, NADPH consumption readout; further: on the % scale 0 is the no-effect control and ±100 the full control effect; nearly all actives have a fitted effect of over 50% in size
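Rat TrxR1, dispensed at 90 nM, was prereduced with 400 uM NADPH (final) for 5 min at ~22 deg C, then incubated with compound 15 min before 400 uM selenite. A first-read NADPH fluorescence drop versus no-compound background flagged substrates.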
Mito fusion yeast: qHTS Assay for Small Molecule Inhibitors of Mitochondrial Division or Activators of Mitochondrial Fusion. Potency, µM (titrated, usually from 46.1 µM), for the others: top-dose growth rescue (activation), hits mostly activators. 320,000 compounds, 0.23% hits. S. cerevisiae fusion-defective mutant growth rescue, CellTiterGlo 48 h; further: % of control where 0% means no effect; nearly all actives have a fitted effect of over 45% in size
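S. cerevisiae fusion-defective temperature-sensitive mutants (e.g. fzo1-1, mgm1-5) grown 48 h at 37C in YPEG (ethanol/glycerol non-fermentable) medium with 23 nl compound per well; growth rescue read as CellTiterGlo luminescence.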
mIDH1 inhibitor: qHTS for Inhibitors of mutant isocitrate dehydrogenase 1 (IDH1): qHTS. Isocitrate dehydrogenase [NADP] cytoplasmic (Homo sapiens), O75874. Potency, µM (titrated, usually from 76.6 µM), for the others: at the highest dose activity change, negative = inhibition, most hits filed as inhibitors. 390,000 compounds, 0.093% hits. AID 602179, 2012. IDH1-R132H enzyme, NADPH consumption, diaphorase/resazurin fluorescence; further: on the % scale 0 is the no-effect control and ±100 the full control effect; nearly all actives have a fitted effect of over 65% in size
Target sequence (O75874 whole entry R132H, stated change not applied): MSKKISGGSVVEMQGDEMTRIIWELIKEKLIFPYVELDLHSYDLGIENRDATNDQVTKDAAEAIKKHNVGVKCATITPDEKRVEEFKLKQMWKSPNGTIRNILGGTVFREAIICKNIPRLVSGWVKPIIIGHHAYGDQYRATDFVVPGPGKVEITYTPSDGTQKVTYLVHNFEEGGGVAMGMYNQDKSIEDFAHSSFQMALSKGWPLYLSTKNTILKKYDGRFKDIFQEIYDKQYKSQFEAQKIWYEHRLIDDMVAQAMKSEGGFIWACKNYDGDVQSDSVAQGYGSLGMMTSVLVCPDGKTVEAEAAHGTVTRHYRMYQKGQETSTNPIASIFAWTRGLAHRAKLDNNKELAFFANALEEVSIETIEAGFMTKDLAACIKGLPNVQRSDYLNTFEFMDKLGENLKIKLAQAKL
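IDH1-R132H (0.5 ug/mL dispensed) in pH 7.5 Tris buffer was preincubated 30 min with compound, then given a substrate mix of 0.016 mM NADPH and 2 mM alpha-KG for 80 min at room temperature; remaining NADPH was read by diaphorase/resazurin fluorescence.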
A549 viability: Nrf2 qHTS screen for inhibitors: counterscreen for cytotoxicity | AID 504648, 2011 | Potency, µM (top dose mostly 46 µM), inactives show at the highest dose activity change, negative = cytotoxicity, most hits filed as inhibitors | A549 ARE-Fluc cells, CellTiter-Fluor viability, 18-24 h | 390,000 compounds, 0.16% hits; further: on the % scale 0 is the no-effect control and ±100 the full control effect
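Cytotoxicity counterscreen: CellTiter-Fluor fluorescence was measured in A549 ARE_Fluc cells after 18-24 h of compound exposure in a concentration series. The subsequent BugLite luminescent read reports ARE-luciferase activity.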
rTrxR1 inhibitor: qHTS Assay for Inhibitors of Mammalian Selenoprotein Thioredoxin Reductase 1 (TrxR1): qHTS. recombinant rTrxR1, NADPH fluorescence consumption, selenite substrate. 390,000 compounds, 1% hits. Potency, µM (titrated, usually from 114 µM), without a hit: at the highest dose activity change, negative = inhibition, most hits filed as inhibitors. AID 588453, 2011. Thioredoxin reductase 1, cytoplasmic (Rattus norvegicus), O89049; further: on the % scale 0 is the no-effect control and ±100 the full control effect; nearly all actives have a fitted effect of over 65% in size
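Rat TrxR1 (90 nM in the dispensed reagent) was pre-reduced with 400 uM NADPH for 5 min at room temperature, then incubated with compound for 15 min. After 400 uM selenite was added, NADPH fluorescence (Ex 340/Em 450 nm) was followed for 8 min.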
Nrf2 inh: Nrf2 qHTS screen for inhibitors | 360,000 compounds, 2.1% hits | Potency, µM (top dose mostly 46 µM), for the others: at the highest dose activity change, negative = inhibition, most hits filed as inhibitors | AID 504444, 2011 | A549 ARE-Fluc reporter, luciferase luminescence, 18-24 h; further: on the % scale 0 is the no-effect control and ±100 the full control effect; nearly all actives have a fitted effect of over 60% in size
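Concentration-response testing used A549 ARE_Fluc cells at 5000 cells/well. Following an 18-24 h compound incubation, viability was read by fluorescence (Ex 405/Em 525) and luciferase output by luminescence.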
* = called active by the depositor; ? = inconclusive; . = not tested or not shown; [ ] = remark or other dose. In the library only some 3.1% were active in any assay of this set; here they are far more common. The call rests on the fitted dose curve; in most records, active means well fitted curve in the direction sought with a large enough effect; inconclusive means small, poorly fitted or top-dose-only effect, or another doubt; inactive means no such curve, though single readings can be large; an effect the other way counts as inactive or inconclusive. Potency means the concentration at half of the fitted maximal effect.

SMILES	TrxR1 substrate	Mito fusion yeast	mIDH1 inhibitor	A549 viability	rTrxR1 inhibitor	Nrf2 inh
CCOC(=O)c1c(-c2ccc(C)cc2)csc1NC(=O)CCN1CC(C)OC(C)C1 (centres undefined)	-10%	13µM*	5%	29%	5%	-23%
CCOc1cc(/C=N/Nc2nc3ccccc3[nH]2)cc(Br)c1OCC(=O)N(C)C	-8%	3%	-6%	-11%	7%[57.1 µM]	18µM*
C(=C\c1ccnc2ccccc12)/c1ccc(N2CCOCC2)cc1	-8%	.	.	.	-11%	.
CCOC(=O)c1ccccc1Nc1cn(C(C)=O)c2ccccc12	7%	3%	5%	-7%	?	20%
CCSc1nc(CC)c2c(c1C#N)CCCC2	-7%	8.9µM*	0%	9%	-7%	4%
COc1ccc(-c2cc(C(F)(F)F)nc(N)n2)cc1	8%	2%	-3%	-2%	12%	?
CN(C)c1ccc(N=Nc2ccc(/C=C/c3ccnc4ccccc34)cc2)cc1	-13%	.	.	.	?	.
Cc1cc(C)c2nc(N3C(=O)C(O)=C(C(=O)c4ccco4)C3c3cccc(O)c3)sc2c1 (centres undefined)	-5%	-1%	37µM*	-15%	?	9%
NNC(=O)C(C(=O)OCc1ccccc1)c1ccccc1 (centres undefined)	.	.	.	-14%	.	?
O=C(c1ccccc1O)N(Cc1ccco1)Cc1ccco1	.	.	.	3%	.	12%
CSC1=C(C#N)C(=O)NC(c2ccccc2O)S1 (centres undefined)	-2%[57.1 µM]	7%	1%	-11%	?	2%
CCOC(=O)c1ccc(NC(=O)CCC(=O)N2Cc3ccccc3Oc3ncccc32)cc1	-10%	.	7%	10%	-8%	16%
CC1(C)CCC(=O)c2ccccc21	5%[57.1 µM]	.	0%	-5%	7%[57.1 µM]	-2%
COc1cc(OC)c(NC(=O)NCCn2nnc3cc(S(=O)(=O)N(C)C)ccc32)cc1Cl	1%[57.1 µM]	.	0%	-1%	11%[57.1 µM]	.
O=C(CSc1nc2ccccc2s1)N1N=C(c2cccs2)CC1c1ccc(F)cc1 (centres undefined)	15%	24%	-4%	0%	12%	-26%
CN(C)c1ccc(/C=C/c2c(Br)cnc3ccccc23)cc1	0%	.	.	.	0%	.
Cc1ccc(C2CC(C(F)(F)F)n3nc(C(=O)NCc4c(C)nn(C)c4C)c(Cl)c3N2)cc1 (centres undefined)	-2%	-3%	1%	-29%	8%	12µM*
CCn1ccc2cc(S(=O)(=O)N3CCC(C(=O)NCCc4ccc(C)cc4)CC3)ccc21	6%[57.1 µM]	.	-4%	0%	26%[57.1 µM]	.
O=C(c1ccc2c(=O)n(-c3ccccc3)c(=S)[nH]c2c1)N1CCCCC1	6%[57.1 µM]	-1%	2%	-3%	4%[57.1 µM]	7.3µM*
Cc1cc(C(=O)CSc2nnc(-c3ccc(Cl)cc3)n2C)c(C)n1CC1CCCO1 (centres undefined)	-1%	4%	7%	-9%[1.84 µM]	5%	7%
O=S(=O)(Nc1ccc(Cc2ccncc2)cc1)c1ccc(Cl)s1	-1%	25%	-1%	0%	4%	18µM*
CCC1=C(CC2NCCc3ccccc32)CC2c3cc(OC)c(OC)cc3CCN2C1 (centres undefined)	-5%	.	5%	7.3µM*	-32%	3.7µM*
O=C(COC(=O)/C=C/c1cccs1)Nc1nc(-c2ccccc2)cs1	1%	-18%	9%	0%	56µM*	?
Cn1cc(S(=O)(=O)N2CCCCC2)cc1C(=O)N1CCN(c2ccccc2F)CC1	2%[57.1 µM]	.	3%	7%	14%[57.1 µM]	.
COc1ccc(-n2nc3ccc(NC(=O)c4c(OC)cccc4OC)cc3n2)cc1	147%	.	-9%	8%	95%	?
SMILES	TrxR1 substrate	Mito fusion yeast	mIDH1 inhibitor	A549 viability	rTrxR1 inhibitor	Nrf2 inh
Cc1cc(/C=C/c2ccnc3ccccc23)ccc1N(C)C	-11%	.	.	.	-8%	.
Cc1ccc(C)c(NC(=S)NC(NC(=O)OCc2ccccc2)C(Cl)(Cl)Cl)c1 (centres undefined)	-9%	9%	-1%	0%	-5%	?
Cc1ccc(S(=O)(=O)N(C)C)cc1NC(=O)CN1CCN(Cc2ccccc2)CC1	3%[57.1 µM]	-1%	-14%	2%	-4%[57.1 µM]	-7%
CCn1c2ccccc2c2cc(NC(=O)c3ccco3)ccc21	-5%	?	5%	-18%	?	21µM*
COc1cc(C(=O)N2CCN(c3ncnc4sc(C)c(C)c34)CC2)cc(OC)c1OC	5%[57.1 µM]	-1%	-1%	?	17%[57.1 µM]	10µM*
CN(Cc1ccccc1)C(=O)c1cccc(NC(=O)Cc2cccc([N+](=O)[O-])c2)c1	-9%	.	3%	-3%	-4%	16µM*
Cc1oc(-c2ccccc2F)nc1CS(=O)CC(=O)NC(C)C (centres undefined)	1%	.	27%	-7%	40µM*	-8%
COc1cc(/C=C/[N+](=O)[O-])ccc1OCc1cccc(C(=O)O)c1	-12%	-2%	10%	2%	32µM*	?
CNC(=O)c1nnsc1S(=O)c1ccc(Cl)cc1 (centres undefined)	5%[57.1 µM]	4%	13%	-20%	0.35µM*	?
CC1(C)CC(=O)C(C2C3=C(CC(C)(C)CC3=O)Oc3ccccc32)C(=O)C1 (centres undefined)	-6%	2%	4%	?	56µM*	5%
O=C(O[C@H]1[C@H](Cc2ccccc2)NS(=O)(=O)[C@H]2CC3C=C[C@]12O3)c1ccc(Br)cc1	0%	.	.	.	20%	.
COc1ccc(-c2c(C3C4C=CCC(C)C4C(=O)N3Cc3ccccc3)ccc3ccccc23)cc1OC (centres undefined)	-8%	.	.	-15%	3%	21µM*
CC(C)c1ccc(NC(=O)c2ccc(CN3CC(=O)N4CCCCC4C3=O)cc2)cc1 (centres undefined)	-6%	.	-1%	3%	1%	-1%
Cc1ccc(C)c(S(=O)(=O)C(C#N)c2nc3ccccc3nc2N2CC(C)OC(C)C2)c1 (centres undefined)	-10%	27%	-3%	.	-8%	13µM*

Compound activity: PubChem BioAssay, National Center for Advancing Translational Sciences (NCATS)
